# Reference: PubChem BioAssay AID1159580 (chemical genetic matrix, 2015)
# Among all 5,500 compounds or so, about 2,000 (36%) were called active. Inconclusive results (about 18%) are left out. The list shows a part of the results. Unmarked numbers belong to inactive results. No stated cut-off is given here; in the data, active means normalized growth mostly below about 0.91 (no sharp cut-off); inconclusive means no clear call, values can overlap the other calls; inactive means mostly above about 0.92.
# Assay: chemical genetic growth profiling, strain panel (AID 1159580);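 further: tested at 20 µM; growth read once vehicle control cultures reached saturation at 30 °C; 1 = growth at the plate median or of vehicle wells; lower values mean less growth of the strain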
# Conditions: growth OD
# [1] = S. cerevisiae deletion strains, locus YAL013W, strain DEP1, hits give low values
# [2] = S. cerevisiae deletion strains, locus YDL101C, strain DUN1, hits give low values
# [3] = S. cerevisiae deletion strains, locus YDR150W, strain NUM1, hits give low values
# [4] = S. cerevisiae deletion strains, locus YGR078C, strain PAC10, hits give low values
# [5] = S. cerevisiae deletion strains, locus YHR030C, strain SLT2, hits give low values
# [6] = S. cerevisiae deletion strains, locus YJR075W, strain HOC1, hits give low values
# [7] = S. cerevisiae deletion strains, locus YNL322C, strain KRE1, hits give low values
# [8] = S. cerevisiae deletion strains, locus YPL241C, strain CIN2, hits give low values
compound,measurement,setting,value
O=C1NC(=S)NC(=O)C1=Cc1cccc2ccccc12,normalized growth,[1],0.975
same,normalized growth,"S. cerevisiae deletion strains, locus YBR229C, strain ROT2, hits give low values",0.989
same,normalized growth,"S. cerevisiae deletion strains, locus YCL061C, strain MRC1, hits give low values",0.97
same,normalized growth,[2],0.963
same,normalized growth,[3],0.891
same,normalized growth,"S. cerevisiae deletion strains, locus YEL061C, strain CIN8, hits give low values",0.976
same,normalized growth,[4],0.976
same,normalized growth,[5],0.709
same,normalized growth,"S. cerevisiae deletion strains, locus YHR087W, strain rtc3, hits give low values",0.913
same,normalized growth,[6],0.928
same,normalized growth,"S. cerevisiae deletion strains, locus YKL190W, strain CNB1, hits give low values",1
same,normalized growth,"S. cerevisiae deletion strains, locus YLR039C, strain RIC1, hits give low values",0.841
same,normalized growth,"S. cerevisiae deletion strains, locus YLR058C, strain SHM2 (second series), hits give low values",0.99
same,normalized growth,"S. cerevisiae deletion strains, locus YLR085C, strain ARP6, hits give low values",0.907
same,normalized growth,"S. cerevisiae deletion strains, locus YLR262C, strain YPT6, hits give low values",0.879
same,normalized growth,"S. cerevisiae deletion strains, locus YML094W, strain GIM5, hits give low values",0.954
same,normalized growth,"S. cerevisiae deletion strains, locus YMR219W, strain ESC1, hits give low values",0.985
same,normalized growth,"S. cerevisiae deletion strains, locus YMR263W, strain SAP30, hits give low values",0.93
same,normalized growth,"S. cerevisiae deletion strains, locus YNL128W, strain TEP1, hits give low values",0.991
same,normalized growth,"S. cerevisiae deletion strains, locus YNL153C, strain GIM3, hits give low values",0.979
same,normalized growth,"S. cerevisiae deletion strains, locus YNL298W, strain CLA4 (second series), hits give low values",0.995
same,normalized growth,[7],0.986
same,normalized growth,"S. cerevisiae deletion strains, locus YNR030W, strain Alg12, hits give low values",0.988
same,normalized growth,"S. cerevisiae deletion strains, locus YPL055C, strain LGE1, hits give low values",0.92
same,normalized growth,[8],0.983
same,normalized growth,"S. cerevisiae deletion strains, locus YPR135W, strain CTF4, hits give low values",0.806
same,normalized growth,"S. cerevisiae strains, strain wild type, hits give low values",0.998
O=C1Nc2ccccc2/C1=C\c1c[nH]c2ccccc12,normalized growth,"S. cerevisiae deletion strains, locus YAR019C, strain CDC15, hits give low values",0.472 (active)
same,normalized growth,"S. cerevisiae deletion strains, locus YBL105C, strain PKC1, hits give low values",0.627 (active)
same,normalized growth,"S. cerevisiae deletion strains, locus YBR135W, strain CKS1, hits give low values",0.926
same,normalized growth,"S. cerevisiae deletion strains, locus YBR136W, strain MEC1, hits give low values",0.88 (active)
same,normalized growth,"S. cerevisiae deletion strains, locus YBR160W, strain CDC28, hits give low values",0.843 (active)
same,normalized growth,"S. cerevisiae deletion strains, locus YDL017W, strain CDC7, hits give low values",0.717 (active)
same,normalized growth,"S. cerevisiae deletion strains, locus YDL028C, strain MPS1, hits give low values",0.927
same,normalized growth,[2],0.491 (active)
same,normalized growth,"S. cerevisiae deletion strains, locus YDL108W, strain KIN28, hits give low values",0.924
same,normalized growth,"S. cerevisiae deletion strains, locus YDL132W, strain cdc53, hits give low values",0.628 (active)
same,normalized growth,"S. cerevisiae deletion strains, locus YDL214C, strain PRR2, hits give low values",0.289 (active)
same,normalized growth,"S. cerevisiae deletion strains, locus YDR052C, strain DBF4, hits give low values",0.91 (active)
same,normalized growth,"S. cerevisiae deletion strains, locus YDR054C, strain cdc34, hits give low values",0.432 (active)
same,normalized growth,"S. cerevisiae deletion strains, locus YDR226W, strain ADK1, hits give low values",0.84 (active)
same,normalized growth,"S. cerevisiae deletion strains, locus YDR477W, strain SNF1, hits give low values",0.135 (active)
same,normalized growth,"S. cerevisiae deletion strains, locus YER123W, strain YCK3, hits give low values",0.249 (active)
same,normalized growth,"S. cerevisiae deletion strains, locus YER133W, strain GLC7, hits give low values",0.202 (active)
same,normalized growth,"S. cerevisiae deletion strains, locus YFL009W, strain cdc4, hits give low values",0.526 (active)
same,normalized growth,"S. cerevisiae deletion strains, locus YFL029C, strain CAK1, hits give low values",0.472 (active)
same,normalized growth,"S. cerevisiae deletion strains, locus YFR003C, strain YPI1, hits give low values",0.894 (active)
same,normalized growth,"S. cerevisiae deletion strains, locus YFR019W, strain FAB1, hits give low values",0.168 (active)
same,normalized growth,"S. cerevisiae deletion strains, locus YFR028C, strain CDC14, hits give low values",0.753 (active)
same,normalized growth,"S. cerevisiae deletion strains, locus YGR040W, strain KSS1, hits give low values",0.164 (active)
same,normalized growth,"S. cerevisiae deletion strains, locus YGR052W, strain FMP48, hits give low values",0.126 (active)
same,normalized growth,"S. cerevisiae deletion strains, locus YGR092W, strain DBF2, hits give low values",0.109 (active)
same,normalized growth,[5],0.101 (active)
same,normalized growth,"S. cerevisiae deletion strains, locus YHR079C, strain IRE1, hits give low values",0.1 (active)
same,normalized growth,"S. cerevisiae deletion strains, locus YHR082C, strain KSP1, hits give low values",0.136 (active)
same,normalized growth,"S. cerevisiae deletion strains, locus YHR205W, strain SCH9, hits give low values",0.0414 (active)
same,normalized growth,"S. cerevisiae deletion strains, locus YIL147C, strain SLN1, hits give low values",0.814 (active)
same,normalized growth,"S. cerevisiae deletion strains, locus YJL095W, strain BCK1, hits give low values",0.0968 (active)
same,normalized growth,"S. cerevisiae deletion strains, locus YJL157C, strain FAR1, hits give low values",0.239 (active)
same,normalized growth,"S. cerevisiae deletion strains, locus YJR016C, strain ILV3, hits give low values",0.914
same,normalized growth,"S. cerevisiae deletion strains, locus YJR066W, strain TOR1 (second series), hits give low values",0.111 (active)
same,normalized growth,"S. cerevisiae deletion strains, locus YJR066W, strain TOR1, hits give low values",0.111 (active)
same,normalized growth,"S. cerevisiae deletion strains, locus YKL048C, strain ELM1, hits give low values",0.325 (active)
same,normalized growth,"S. cerevisiae deletion strains, locus YKL067W, strain YNK1, hits give low values",0.407 (active)
same,normalized growth,"S. cerevisiae deletion strains, locus YKL101W, strain HSL1, hits give low values",0.242 (active)
same,normalized growth,"S. cerevisiae deletion strains, locus YKL193C, strain SDS22, hits give low values",0.618 (active)
same,normalized growth,"S. cerevisiae deletion strains, locus YKL203C, strain TOR2, hits give low values",0.123 (active)
same,normalized growth,"S. cerevisiae deletion strains, locus YLR113W, strain HOG1, hits give low values",0.118 (active)
same,normalized growth,"S. cerevisiae deletion strains, locus YLR133W, strain CKI1, hits give low values",0.19 (active)
same,normalized growth,"S. cerevisiae deletion strains, locus YLR403W, strain SFP1, hits give low values",0.108 (active)
same,normalized growth,"S. cerevisiae deletion strains, locus YML070W, strain DAK1, hits give low values",0.219 (active)
same,normalized growth,"S. cerevisiae deletion strains, locus YMR001C, strain CDC5, hits give low values",0.781 (active)
same,normalized growth,"S. cerevisiae deletion strains, locus YMR205C, strain PFK2 (second series), hits give low values",0.401 (active)
same,normalized growth,"S. cerevisiae deletion strains, locus YMR277W, strain FCP1, hits give low values",0.548 (active)
same,normalized growth,"S. cerevisiae deletion strains, locus YNL006W, strain LST8, hits give low values",0.454 (active)
same,normalized growth,"S. cerevisiae deletion strains, locus YNL020C, strain ARK1, hits give low values",0.19 (active)
same,normalized growth,"S. cerevisiae deletion strains, locus YNL161W, strain CBK1, hits give low values",0.639 (active)
same,normalized growth,"S. cerevisiae deletion strains, locus YNL183C, strain NPR1, hits give low values",0.133 (active)
same,normalized growth,"S. cerevisiae deletion strains, locus YNL207W, strain RIO2, hits give low values",0.605 (active)
same,normalized growth,"S. cerevisiae deletion strains, locus YNL222W, strain SSU72, hits give low values",0.674 (active)
same,normalized growth,"S. cerevisiae deletion strains, locus YNL307C, strain MCK1 (second series), hits give low values",0.134 (active)
same,normalized growth,"S. cerevisiae deletion strains, locus YOL078W, strain AVO1, hits give low values",0.609 (active)
same,normalized growth,"S. cerevisiae deletion strains, locus YOL136C, strain PFK27, hits give low values",0.254 (active)
same,normalized growth,"S. cerevisiae deletion strains, locus YOR061W, strain CKA2, hits give low values",0.244 (active)
same,normalized growth,"S. cerevisiae deletion strains, locus YOR119C, strain RIO1, hits give low values",0.154 (active)
same,normalized growth,"S. cerevisiae deletion strains, locus YOR231W, strain MKK1, hits give low values",0.125 (active)
same,normalized growth,"S. cerevisiae deletion strains, locus YOR329C, strain SCD5, hits give low values",0.612 (active)
same,normalized growth,"S. cerevisiae deletion strains, locus YPL031C, strain PHO85, hits give low values",0.112 (active)
same,normalized growth,"S. cerevisiae deletion strains, locus YPL153C, strain RAD53, hits give low values",0.124 (active)
same,normalized growth,"S. cerevisiae deletion strains, locus YPL204W, strain HRR25, hits give low values",0.125 (active)
same,normalized growth,"S. cerevisiae deletion strains, locus YPL209C, strain IPL1, hits give low values",0.694 (active)
same,normalized growth,"S. cerevisiae deletion strains, locus YPL256C, strain CLN2, hits give low values",0.128 (active)
same,normalized growth,"S. cerevisiae deletion strains, locus YPR025C, strain CCL1, hits give low values",0.753 (active)
same,normalized growth,"S. cerevisiae deletion strains, locus YPR106W, strain ISR1, hits give low values",0.863 (active)
same,normalized growth,"S. cerevisiae deletion strains, locus YPR111W, strain DBF20, hits give low values",0.93
same,normalized growth,"S. cerevisiae deletion strains, strain NNK1, hits give low values",0.527 (active)
same,normalized growth,"S. cerevisiae deletion strains, strain TSCII, hits give low values",0.384 (active)
N#C/C(=C\c1c[nH]c2ccccc12)C(=O)c1ccc(O)c(O)c1,normalized growth,[1],1.02
same,normalized growth,"S. cerevisiae deletion strains, locus YAL040C, strain CLN3, hits give low values",0.987
same,normalized growth,"S. cerevisiae deletion strains, locus YCL061C, strain MRC1 (second series), hits give low values",1.02
same,normalized growth,[3],1.01
same,normalized growth,"S. cerevisiae deletion strains, locus YDR363W, strain ESC2, hits give low values",1.03
same,normalized growth,"S. cerevisiae deletion strains, locus YER002W, strain NOP16, hits give low values",1.01
same,normalized growth,[4],1.02
same,normalized growth,[6],0.996
same,normalized growth,"S. cerevisiae deletion strains, locus YMR307W, strain GAS1, hits give low values",1.03
same,normalized growth,"S. cerevisiae deletion strains, locus YNL175C, strain NOP13, hits give low values",1
same,normalized growth,"S. cerevisiae deletion strains, locus YNL197C, strain WHI3, hits give low values",1.02
same,normalized growth,"S. cerevisiae deletion strains, locus YNL224C, strain SQS1, hits give low values",1
same,normalized growth,[7],1
same,normalized growth,"S. cerevisiae deletion strains, locus YOR083W, strain WHI5 (second series), hits give low values",0.973
same,normalized growth,[8],1.02
